Measurements from PubChem BioAssay (NCATS).
Inconclusive results are not listed. Active and inactive are the calls of the source. The call rests on the fitted dose curve; in most records, active means well fitted curve in the direction sought with a large enough effect; inconclusive means small, poorly fitted or top-dose-only effect, or another doubt; inactive means no such curve, though single readings can be large; an effect the other way counts as inactive or inconclusive.

Columns and labels:
[1] = target: Glutathione peroxidase 1 (Homo sapiens) (UniProt P07203); assay: Primary qHTS Assay for Inhibitors of Recombinant Selenoprotein Glutathione Peroxidase 1 (GPX1) (AID 1845191); further: nearly all actives have a fitted effect of over 65% in size
In short: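 NADPH consumption tracked by fluorescence at 340/450 nm between t=0 and t=15 min, room temperature. Final mix: 10 nM GPX1, 100 nM glutathione reductase, 1 mM GSH, 0.5 mM NADPH, 0.5 mM cumene hydroperoxide, 0.01% BSA; 30 min compound–enzyme preincubation.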

[2] = target: Phospholipid hydroperoxide glutathione peroxidase GPX4 (Homo sapiens) (UniProt P36969); assay: Primary qHTS Assay for Inhibitors of Recombinant Selenoprotein Glutathione Peroxidase 4 (GPX4) (AID 1845192); further: nearly all actives have a fitted effect of over 65% in size
In short: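 NADPH consumption followed by fluorescence at 340/450 nm, t=0 and after 15 min at room temperature. Reaction started with cumene hydroperoxide (0.5 mM final) after 30 min compound–GPX4 preincubation; final 200 nM GPX4, 100 nM GR, 1 mM GSH, 0.5 mM NADPH.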

[3] = target: Luciferin 4-monooxygenase (Photinus pyralis) (UniProt P08659); assay: Primary firefly luciferase (FLuc) qHTS assay for identification of artifact compounds. (AID 1845220); further: nearly all actives have a fitted effect of over 60% in size
In short: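 FLuc 10 nM; luciferin 10 uM; ATP 10 uM; Tris-acetate pH 7.6, Mg-acetate 10 mM; 15 min RT preincubation; 5 min reaction; luminescence.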

[4] = Primary fluorescence-based thiol-reactive (MSTI) qHTS assay for identification of artifact compounds. (AID 1845221); further: nearly all actives have a fitted effect of over 65% in size; further: potency means the concentration at half of the fitted maximal effect
In short: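 In PBS pH 7.4 with 2% DMSO, each compound met 4 uM MSTI for one hour at ambient temperature, shielded from light, before fluorescence detection.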

[5] = system: Nanoluciferase (engineered Oplophorus gracilirostris luciferase); assay: Primary Nanoluciferase (NLuc) qHTS assay for identification of artifact compounds. (AID 1845222); further: potency means the concentration at half of the fitted maximal effect
In short: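 NLuc from S16 cell medium (1:55) plus test compounds, 15 min, room temperature. Luminescence after Nano-Glo (1:100) addition, 5 min.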

[6] = Primary redox qHTS assay for identification of artifact compounds. (AID 1845223)
In short: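 Redox-cycling detection via DTT (250 uM final) oxidation coupled to Amplex Red (25 uM)/HRP (250 mU/mL) in HBSS. 15 min preincubation plus 30 min after DTT, room temperature. Ex/Em 525/598 nm; 4-parameter Hill fit against DMSO and 10 uM DA3003.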

Measured: Potency

Sequence of Glutathione peroxidase 1 (Homo sapiens) (P07203 whole entry, looked up): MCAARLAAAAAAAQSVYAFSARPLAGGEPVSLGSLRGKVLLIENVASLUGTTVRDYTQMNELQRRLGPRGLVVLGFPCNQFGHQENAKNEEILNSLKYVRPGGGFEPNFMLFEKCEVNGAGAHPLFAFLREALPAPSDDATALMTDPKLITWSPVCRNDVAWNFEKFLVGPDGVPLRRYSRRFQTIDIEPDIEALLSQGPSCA
Sequence of Phospholipid hydroperoxide glutathione peroxidase GPX4 (Homo sapiens) (P36969 whole entry, looked up): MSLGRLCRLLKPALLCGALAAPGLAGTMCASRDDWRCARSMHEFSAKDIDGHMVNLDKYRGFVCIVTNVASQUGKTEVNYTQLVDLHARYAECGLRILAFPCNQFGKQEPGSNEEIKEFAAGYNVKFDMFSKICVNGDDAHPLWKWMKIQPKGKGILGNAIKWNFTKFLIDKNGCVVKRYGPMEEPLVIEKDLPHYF

N#Cc1ccc(COc2ccc(-c3cccc4nc(NC(=O)C5CC5)nn34)cc2)cn1
inactive: all assays above

CCCCCCCCn1cc(CN(CC)CC)c2cc(-c3cnc(N)nc3)ccc21
inactive: all assays above

COc1ccc2[nH]c(=O)c3c(c2c1)OC(C)(C)C=C3
inactive: all assays above

O=C(Nc1nc2cc(C(F)(F)F)cc(NC3CC3)n2n1)c1cccnc1
inactive: all assays above

C#CCOc1ccc2c(c1)c(-c1ccc(C(C)C)cc1)nc(=O)n2C(C)C
inactive: all assays above

CC(=O)OC1[C@H]2[C@@H](C[C@@H](C)[C@@H]3C=CC(=O)[C@@]13C)OC(=O)[C@@H]2C (stereo not given in full)
active: [4] 23.8 µM
inactive: all other assays above

CC(C)(C)c1ccc(NC(=O)N2CCN(c3ncccc3Cl)CC2)cc1
inactive: all assays above

CCC(=C(c1ccc(OCCN2CCCC2)cc1)c1ccc(OCCN2CCCC2)cc1)c1ccccc1
inactive: all assays above

C=C1C(=O)O[C@H]2/C=C(/C)[C@@H](OC(C)=O)C/C=C(\C)C[C@@H](OC(=O)/C(=C/C)COC(=O)/C(=C/C)CO)[C@@H]12
inactive: all assays above

Nc1nc2c(nc(Br)n2[C@@H]2O[C@@H]3COP(=O)(O)O[C@H]3[C@H]2O)c(=O)[nH]1
inactive: all assays above

O=C(CN1C2=NCCN2c2ccccc21)c1ccc(-c2ccccc2)cc1
inactive: all assays above

CCCNCCc1ccc(NS(=O)(=O)c2ccc(OC(F)(F)F)cc2)cc1
inactive: all assays above

COc1ccccc1OCCN1CC(COc2cccc3[nH]c4ccccc4c23)OCC1=O (stereo not given)
inactive: all assays above

CC1CC(=O)C2=C(C1)C1OC1C1(O)C2C(=O)c2cccc(O)c2C1O (stereo not given)
active: [4] 6.56 µM
inactive: all other assays above

C=C1CC2OC(=O)C(=C)C2C(OC(=O)/C(C)=C\C)CC2(C)OC1=CC2=O (stereo not given)
inactive: all assays above

CN1CCN(S(=O)(=O)c2ccc(-c3cnc(N)c(C(=O)Nc4cccnc4)n3)cc2)CC1
inactive: all assays above

CN(C)CCOC(C)(c1ccccc1)c1ccc(Cl)cc1 (stereo not given)
inactive: all assays above

COc1c(CCC(=O)O)cccc1O[C@@H]1O[C@H](CO)[C@@H](O)[C@H](O)[C@H]1O
active: [4] 13.1 µM
inactive: all other assays above

C=C1C(=O)OC2C(OC(=O)C=C(C)C)C(C)=C3C(=O)C=C(C)C3C(O)C12 (stereo not given)
active: [5] 7.4 µM
inactive: all other assays above

Cc1c(OCc2cccc(-c3ccc(C(=O)O)cc3)c2)cc2c(c1C)C(=O)C(C1CCCC1)C2 (stereo not given)
inactive: all assays above

CC(C)c1cc2c(N3CCN(C4=NCC(C)(C)S4)CC3)ncnc2s1
inactive: all assays above

CCc1ccccc1OC[C@@H](O)CN[C@H]1CCCc2ccccc21
inactive: all assays above

C=CC1(C)CC(O)C(C(=C)C(=O)OC)C(O)C1C(=C)CO (stereo not given)
inactive: all assays above

Nc1nc(OCc2cc(Br)cs2)c2[nH]cnc2n1
inactive: all assays above

COC(=O)c1ccnc(-c2cc(C(=O)Nc3ccc(C4(N)CC4)cc3)ccn2)c1
inactive: all assays above

CN(C)N(C)C(=O)[C@@]1(Cc2ccccc2)CCCN(C(=O)[C@@H](Cc2c[nH]c3ccccc23)NC(=O)C(C)(C)N)C1
inactive: all assays above

C=C1C(=O)O[C@@H]2C[C@@]3(C)CCCC(=C)[C@]3(O)C[C@H]12
inactive: all assays above

CCN(CC)C(=O)c1ccc(Nc2nc(OCC3CCCCC3)c3[nH]cnc3n2)cc1
inactive: all assays above

CC(C)(N)c1ncc(-c2ccc(OC(F)(F)F)cc2)[nH]1
inactive: all assays above

Cc1ccc(C2(C(=O)N3CCC(n4nc(-c5ccccc5)oc4=O)CC3)CC2)cc1
inactive: all assays above

CNc1ccc([N+](=O)[O-])c(Nc2ccc3[nH]ncc3c2)n1
active: [4] 4.74 µM
inactive: all other assays above

C=C1CC2[C@@]3(C)C=CC(=O)C(C)(C)C3=C(O)C(=O)[C@@]2(C)C2(C(=O)OC)C(=O)C(C)OC(=O)[C@@]12C (stereo not given in full)
inactive: all assays above

O=C1Nc2nc(-c3c(O)cccc3OCC3CC3)cc([C@@H]3CCCNC3)c2CO1
inactive: all assays above

CNS(=O)(=O)c1ccccc1Nc1nc(Nc2ccc(N3CCN(C)CC3)cc2OC)ncc1Br
active: [4] 2.67 µM
inactive: all other assays above

Cc1nc2c(C(F)(F)F)cccc2nc1-c1ccc(-c2cccc(S(C)(=O)=O)c2)cc1
inactive: all assays above

Cc1cc(Nc2nc(-c3ccccc3)nc3ccccc23)n[nH]1
inactive: all assays above

CC1=C(C(=O)Nc2cc(Cl)ccc2Cl)C(c2ccco2)C2=C(CCCC2=O)N1 (stereo not given)
inactive: all assays above

C=C(C)C(=O)OC1CC(CO)CCC/C(CO)=C/C2OC(=O)C(=C)C21 (stereo not given)
inactive: all assays above

COc1cc(-c2nc(N[C@H](CO)Cc3ccccc3)ccc2C(=O)NCCOc2ccccc2)cc(OC)c1OC
inactive: all assays above

COc1cc(/C=C/C(=O)NCCn2c(C(F)(F)F)cc3ccccc32)cc(OC)c1OC
inactive: all assays above

N#Cc1cc(C2=Nc3ccc(Br)cc3NC(=O)C2)ccn1
inactive: all assays above

O=c1[nH]c2cccc(N3CCN(Cc4ccc(-c5ccccc5)cc4)CC3)c2o1
inactive: all assays above

CCCC(Nc1nc(-c2ccc(NC(=O)NCC)c(OC)c2)ncc1C)c1cccnc1 (stereo not given)
inactive: all assays above

CC(=O)CC(=O)Nc1ccc(Cl)c(C(F)(F)F)c1
inactive: all assays above

C=CC(=O)Nc1ccc2ncnc(Nc3cccc(Br)c3)c2c1
inactive: all assays above

Cn1ncc(Cl)c1-c1cc(C(=O)NC(CN)Cc2ccc(F)c(F)c2)oc1Cl (stereo not given)
inactive: all assays above

C=C1CCC2C(C)(C(=O)O)CCCC2(C)C1CCC1=CCOC1=O (stereo not given)
inactive: all assays above

Cc1ccc(C)c(NS(=O)(=O)c2cc(C(=O)Nc3ccccc3-c3ccccc3)ccc2C)c1
inactive: all assays above

CCn1c(-c2nonc2N)nc2c(C#CC(C)(C)O)ncc(OCC3CCCNC3)c21 (stereo not given)
inactive: all assays above

C=C1C(=O)O[C@@H]2C[C@@]3(C)C[C@@H](O)C[C@H](C)C3=C[C@H]12
inactive: all assays above
